Assay outcomes from PubChem.
PMK inhibit: inhibitors of Streptococcus pneumoniae phosphomevalonate kinase; purified PMK, PK/LDH-coupled NADH absorbance 340 nm; inhibition, % at 10 µM; actives 0.49% (n = 65,000);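 active means top-ranked compounds by inhibition in the single 10 µM screen, taking a fixed number of the strongest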;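 further: 0% = full reaction with DMSO carrier and 100% = background rate without enzyme reaction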
Spn DPM-DC inh: blocks S. pneumoniae diphosphomevalonate decarboxylase. purified DPM-DC, PK/LDH coupled NADH fluorescence. calls only at 10 µM. actives 0.49% (n = 65,000);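 active means the 320 compounds with the highest percent inhibition in the single-dose primary screen, excluding strongly autofluorescent ones, cut at about 32% in these data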;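 further: kinetic rate of NADH fluorescence loss reporting ADP formed by the decarboxylase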
Autofluor 339: intrinsic fluorescence of library compounds, ex339/em460 – biochemical, MLSMR library, data from DPM-DC assay, artefact control, profiling panel; compound autofluorescence, ex339/em460 nm, NADH buffer; active compounds read high; 1 = no-compound wells, NADH background; fluorescence fold increase at 10 µM; actives 5.5% (n = 65,000);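 active means at 10 µM, mean starting fluorescence two-fold or more over control wells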;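 further: signal is the first read of a kinetic run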
A340 absorber: compound absorbs light at 340 nm; 65,000 tested, under 10 active; compound absorbance at 340 nm, fold over control; fold change at 10 µM;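 active means at 10 µM dose, initial 340 nm absorbance at least 2 fold that of control wells; inactive means change under 2 fold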;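 further: initial absorbance extrapolated from kinetic A340 decline of NADH oxidation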
MK inhibit: inhibitors of Streptococcus pneumoniae mevalonate kinase; actives 0.48% (n = 65,000); purified MK, PK/LDH-coupled NADH absorbance 340 nm; inhibition, % at 10 µM; AID 555;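 active means ranked among the strongest by inhibition in the single 10 µM screen, a fixed top-ranked set picked for dose follow-up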
NADH enzymes: inhibition of NAD/NADH coupling enzymes, library profiling. AID 774. coupled PK/LDH NADH assays, four targets. IC50, µM (series often up to 10 µM), without a hit: at the top dose inhibition. actives 0.02% (n = 65,000);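 active means single-dose screening hits from any of four coupled enzyme assays that gave an IC50 when retested across doses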;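 further: the DPM-DC format reads NADH fluorescence rather than 340 nm absorbance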
The depositor's hits bear a star; i = inactive; · = no result given; + = active, no number. In the library only some 6.3% were active in any assay of this set; here they are far more common.

SMILES | PMK inhibit | Spn DPM-DC inh | Autofluor 339 | A340 absorber | MK inhibit | NADH enzymes
CCCCOc1ccc(/C(N)=N/O)cc1 | 18 | i | 1.1 | 1 | 0 | 6%
O=C(CSc1nc2ccccc2[nH]1)Nc1ccccc1N1CCOCC1 | 1 | i | 1.1 | 1.1 | 4 | 2%
CCNc1cc2oc(=O)c(CN3CCOCC3)c(C)c2cc1C | 13 | · | 2.2* | 1.1 | 0 | 7%
C=CCc1ccccc1OCC(CN1CCCCC1)OC(C)=O (stereo not given) | 18 | i | 1.3 | 0.99 | 0 | 6%
CCCCC(=O)NCCc1cc2c(OC)ccc(OC)c2[nH]c1=O | 12 | i | 1.1 | 1 | 0 | 7%
CCn1c(N)c(C(=O)Nc2ccccc2C(=O)OC)sc1=S | 3 | i | 1 | 1 | 10 | 4%
Cc1cc(C)c(N2CCN(S(=O)(=O)N3CCCCCC3)CC2)c(C)c1 | 0 | i | 1.1 | 1.1 | 4 | 1%
COc1cc(-n2c3nc4ccccc4nc3c3c(=O)n(Cc4ccco4)cnc32)cc(OC)c1OC | 0 | i | 1.1 | 1 | 0 | 0%
COc1ccc(-c2cn3ccccc3n2)cc1OC | 4 | · | 4* | 1 | 16 | 10%
Cc1ccc(CNS(=O)(=O)c2ccc3oc(C(=O)O)c(C)c3c2)cc1 | 17 | i | 1.2 | 1 | 0 | 6%
CCOC(=O)c1cccc(NC(=O)Cn2c(CC(=O)N3CCCC3)nc3ccccc32)c1 | 11 | i | 0.95 | 0.98 | 1 | 6%
COc1ccc2[nH]c3c(NCCN4CCCCC4)ncnc3c2c1 | 8 | · | 3.7* | 1.1 | 5 | 7%
COC(=O)C1=CNC=C(C(=O)OC)C1c1ccccc1Cl | 0 | · | 3.6* | 1 | 0 | 0%
CCCc1cc(C(=O)Nc2cc(OC)c(Cl)cc2OC)no1 | 2 | i | 1.1 | 1 | 4 | 2%
COc1ccccc1NC(=O)Cn1nnc(-c2ccccc2NC(=O)c2cccs2)n1 | 15 | i | 1.5 | 1 | 21 | 12%
CC(C)N(C(=O)N1CCC(c2nc(-c3ccncc3)no2)CC1)C(C)C | 13 | i | 1 | 0.99 | 9 | 2%
C=CCN1C(=O)C2(/C(=C(\O)c3ccc4c(c3)OCCO4)C(=O)C(=O)N2CCCOC)c2ccccc21 (stereo not given) | 10 | i | 1 | 1.1 | 2 | 1%
COc1ccc(-c2cc3ccccc3oc2=O)cc1NC(=O)c1ccc(Br)o1 | 0 | · | 3.8* | 1.2 | 2 | 1%
COC(=O)c1c(-c2ccc(F)cc2)csc1NC(=O)c1ccco1 | 0 | i | 2* | 1.1 | 3 | 2%
Cc1c(C(=O)Nc2ccc3oc(-c4cccnc4)nc3c2)oc2ccccc12 | 8 | · | 3.8* | 1.1 | 13 | 11%
COc1ccccc1-c1cc(C(=O)NC(C)C)no1 | 11 | i | 1.2 | 1 | 2 | 4%
CCOc1cc(NC(=O)C2CC2)c(OCC)cc1NC(=O)c1cccnc1 | 0 | i | 1.1 | 1 | 0 | 0%
CCN(CC)CCCN1C(=O)c2oc3ccccc3c(=O)c2C1c1cccc(OC)c1OC (stereo not given) | 9 | i | 1.1 | 1.1 | 0 | 3%
O=C(Nc1ccc2nn(-c3ccccc3)nc2c1)c1cccnc1 | 1 | i | 1.3 | 1.1 | 12 | 4%
Cc1cccn2c(=O)c3cc(C(=O)NCCCN4CCOCC4)n(C)c3nc12 | 0 | · | 2.1* | 1.1 | 3 | 2%
SMILES | PMK inhibit | Spn DPM-DC inh | Autofluor 339 | A340 absorber | MK inhibit | NADH enzymes
Cn1c(C(=O)N2COCC2(C)C)cc2c(=O)n3ccccc3nc21 | 10 | · | 5* | 1.1 | 8 | 9%
O=S(=O)(c1cccc(-c2cn3cc(Cl)ccc3n2)c1)N1CCOCC1 | 11 | i | 1.9 | 1.1 | 0 | 4%
CCOC(=O)C1CCCN(Cc2ccccc2C)C1 (stereo not given) | 0 | i | 1.1 | 1.1 | 42* | 14%
COc1ccccc1NC(=O)CSc1nc(O)cc(=O)n1-c1ccccc1OC | 6 | + | 0.95 | 1 | 7 | 16%
CCC(C)c1ccc(O)c(NC(=O)c2ncn[nH]2)c1 (stereo not given) | 15 | i | 1.1 | 1.1 | 13 | 13%
COc1ccc(C(=O)CSc2nnc(-c3ccc(C)cc3)o2)cc1 | 10 | i | 1.1 | 1 | 12 | 3%
Cc1cc(C(=O)N2CCN(c3ncccn3)CC2)c2cc(F)ccc2n1 | 5 | i | 1.2 | 0.97 | 18 | 8%
COC(=O)c1ccc(C(=O)OC)c(NC(=O)CCc2ccc(C)o2)c1 | 1 | i | 1.4 | 1 | 7 | 6%
c1ccc(-c2nc3nonc3c3nc4ccccc4n23)cc1 | 4 | + | 2.3* | 1 | i | 9%
O=C(c1cn(-c2ccccc2)nc1-c1cccs1)N1CCN(c2ccccn2)CC1 | 11 | i | 1.1 | 0.99 | 4 | 2%
O=S(=O)(c1ccc2c(c1)C(=NO)c1cc(S(=O)(=O)N3CCCCC3)ccc1-2)N1CCCCC1 | 8 | i | 2* | 1 | 9 | 6%
CSc1ccc(CN2CCC(O)CC2)cc1 | 8 | i | 1.1 | 1.1 | 58* | 22%
CCOC(=O)NC(=O)CSc1nnc(C)s1 | 0 | i | 1.1 | 0.99 | 7 | 4%
O=C(Nc1c(-c2ccccc2)nc2sccn12)c1ccccc1 | 40* | i | 1.1 | 1 | 15 | 18%
Cc1ccc2[nH]c3c(=O)n(CCCN4CCN(C)CC4)cnc3c2c1 | 12 | i | 2.1* | 0.99 | 10 | 8%
CC(=O)c1cccc(NC(=O)Nc2ccc3c(c2)N(C)C(=O)CS3)c1 | 0 | i | 1 | 1.1 | 4 | 4%
COc1ccc(N2C(=O)CSC23CCCCC3)cc1 | 4 | i | 1.1 | 1 | 10 | 6%
CCN(CC)c1ccc(C2C(C(=O)OCCOC(C)C)=C(C)NC3=C2C(=O)CCC3)cc1 (stereo not given) | 0 | i | 1.4 | 1.1 | 0 | 4%
Cc1c(-c2ccccc2)c(P(=O)(N2CCOCC2)N2CCOCC2)c2ccccn12 | 12 | · | 5* | 1 | 0 | 6%
